We go through 18 molecules from PubChem BioAssay (NCI).

The structures appear in SMILES notation. Compounds without any hit were thinned out: in the full panel of roughly 79,000, 15% have a hit. Values without a mark were called inactive. No stated cut-off is given here; in the data, active means growth inhibition above about 70%; inactive means the rest.

The assay in a line: NCI Yeast Anticancer Drug Screen. Data for the rad50 strain (AID 155).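 Further: 0% = growth of vehicle-only cultures of the same strain.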 Conditions: S. cerevisiae rad50 strain growth inhibition; at 50.0 µM; stronger effect = higher value. In short, it runs like this:
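Relative growth inhibition (compound vs vehicle) was measured in yeast with a defined repair-gene alteration.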
As to `Cc1cc([NH-])c([NH-])cc1C.[Cl][Pt+2][Cl]`, the growth inhibition was -2.85%.
Take `NC(=O)CCCC(C(N)=O)(c1ccccc1)c1ccccc1`: the growth inhibition was 9.2%.
In the case of `CCCCOC(=O)c1ccc(NC(=O)Nc2ccc(SC)cc2)cc1`, the growth inhibition was -4.05%.
`O=C(NN1C(=O)CSC1c1ccccc1F)c1ccncc1` (stereo not drawn): the growth inhibition is 11.2%.
The result for `Nc1nc2ncc(=O)[nH]c2c(=O)[nH]1` reads -35.1%.
For `CC(=O)NC(C(=O)O)C(C)(C)S` (stereo not drawn), the growth inhibition was -1.85%.
The result for `CCc1ccccc1NC(C)=O` reads -4.75%.
As to `CC(O)CNCC(C)(C)N` (stereo not drawn), the growth inhibition was -4.6%.
With `COc1ccc(Nc2nc(NS(=O)(=O)c3cc(C)c(Cl)cc3S)n[nH]2)cc1`, the growth inhibition is 23.4%.
As for `O=C(Nc1cccc(Cl)c1Cl)c1cc(/C=C/c2ccc([N+](=O)[O-])cc2)on1`, the growth inhibition was -21.2%.
For the molecule `COC(=O)c1cc(NS(=O)(=O)c2ccc(N)cc2)cc(C(=O)OC)c1`, the growth inhibition was -12.6%.
With `CC(=O)N1C(=O)C(=O)c2cc(Cl)ccc21`, the growth inhibition was -1.85%.
Consider `Cc1cc2ccc(OC(=O)c3ccc(N=C(N)N)cc3)cc2oc1=O`, for which the growth inhibition is -8.95%.
With `Nc1ncnc2c1ncn2-c1ccccc1Cl`, the growth inhibition was 4.6%.
The result for `Cc1nc2c(N3CCCCC3)ncnc2o1` reads 7.3%.
`CCCC(C)OC(=O)CC(c1ccccc1)N1CCCCC1` (stereo not drawn): the growth inhibition is 41.7%.
On to `CC(=O)c1cc([N+](=O)[O-])c(O)c([N+](=O)[O-])c1O`, for which the growth inhibition is 20.4%.
As for `Brc1nc(-[n+]2ccccc2)[n-]c1Br`, the growth inhibition is -0.75%.
